In PubChem BioAssay one finds inhibition data, which are given here for 16 molecules.

Several values for one entry are separate records, joined by “and”; a condition that tells them apart may be missing. Identical values can stand only once. Activity calls are given as the source filed them. No stated cut-off is given here; in the data, active means inhibition above about 28%; inactive means the rest.

The nature of the test: StAR promoter reporter inhibitors, counter-screen for LRH-1 inverse agonist project, cell-based, luminescence, high throughput (AID 651611). To be noted: StAR promoter luciferase reporter counterscreen, at 3.6 µM, hits give high values. On the technique in general: The purpose of a counterscreen is to sort out artefacts and off-target activity.
As usually defined, the inhibition is the drop in the measured response relative to a control, in per cent. Regarding `COc1ccc(Nc2ccncc2[N+](=O)[O-])cc1`, the inhibition is 13.4% (inactive).

Regarding `CCOC(=O)c1c2c(n(-c3ccc(OC)cc3)c1C)C(=O)C(=O)c1ccccc1-2`, the inhibition was 63% (active).

In the case of `CN1/C(=C\C(=O)C[n+]2ccc3ccccc3c2)C(C)(C)c2ccccc21`, the inhibition was 35.9% (active).

Turning to `Cn1nccc1C(=O)NC1CCCc2c1cnn2-c1ccc(C(C)(C)C)cc1` (stereo unspecified), the inhibition is 42.5% (active).

In the case of `CCCCCCCCCCCCCCCCn1cc[n+](C)c1`, the inhibition is 36% (active).

Regarding `Cc1ccc(S(=O)(=O)/C(=C/Cl)NC(=O)c2ccccc2)cc1`, the inhibition is 42.9% (active).

As to `Cc1ccc(NC2=C(N3CCCCC3)C(=O)c3ccccc3C2=O)cc1`, the inhibition is -37.9% (inactive).

On to `Clc1ccc(C2=Nn3c(nnc3-c3n[nH]c4c3CCC4)SC2)cc1`, for which the inhibition is 61.5% (active).

`CC(=O)c1cn(CC(=O)Nc2ccc(C)cc2C)c2ccccc12`: the inhibition is 11.3% (inactive).

In the case of `C=C1C(=O)[C@]23C[C@H]1CCC2[C@@]1(C)C(C[C@@H]3O)[C@](C)(C(=O)OC)CC[C@@H]1OC(C)=O` (stereo partly specified), the inhibition was 61.7% (active).

Regarding `CCCCCCCCCCCCCCCC[n+]1ccccc1`, the inhibition was 23.1% (inactive) and 10.5% (inactive).

Take `CCOc1ccc(-n2c(-c3ccccc3)c[n+]3c2CCCCC3)cc1`: the inhibition was 29.9% (active).

`COC(=O)/C=C/C(=O)Nc1cccc(C(F)(F)F)c1`: the inhibition is 46.8% (active).

On to `Cc1ccccc1C(=O)N/N=C/c1ccc([N+](=O)[O-])s1`, for which the inhibition was 46.1% (active).

As to `Brc1ccc(C2=Nn3c(nnc3-c3n[nH]c4c3CCC4)SC2)cc1`, the inhibition was 50.6% (active).

For the molecule `CCOc1ccc(Nc2cc(C)nc(-n3nc(C)cc3C)n2)cc1`, the inhibition is 46.8% (active).
